As a reminder, the AC50 is the concentration giving half of the maximal activity seen.

Each structure is given as a SMILES string. The source made the active and inactive calls. The calls were made as follows: active = hit-call score of the fitted dose curve at least 0.9, where 1 is the maximum; inactive = score below 0.9.

40 compounds from PubChem BioAssay (EPA / NIEHS) can be followed below.

The assay is described as follows: ATG_EGR_CIS: Attagene CIS-FACTORIAL HepG2 Assay for human Early Growth Response 1 (EGR1) (AID 2282938). Particulars: HepG2 Attagene CIS-FACTORIAL EGR reporter mRNA; actives raise or lower the signal. Here is the method: ATG_CIS is a cell-based, multiplexed-readout assay that uses HepG2, a human liver cell line, with measurements taken at 24 hours after chemical dosing in a 24-well plate.ATG_EGR_CIS is one of 52 assay component(s) measured or calculated from the ATG_CIS assay. It is designed to make measurements of mRNA induction, a form of inducible reporter, as detected with fluorescence intensity signals by Reverse transcription polymerase chain reaction (RT-PCR) and Capillary electrophoresis technology.Data from the assay component ATG_EGR_CIS was analyzed into 1 assay endpoint. This assay endpoint, ATG_EGR_CIS, was analyzed with bidirectional fitting relative to DMSO as the negative control and baseline of activity. Using a type of inducible reporter, measures of mRNA for gain or loss-of-signal activity can be used to understand the reporter gene at the transcription factor-level as they relate to the gene EGR1. Furthermore, this assay endpoint can be referred to as a primary readout, because this assay has produced multiple assay endpoints where this one serves a reporter gene function. To generalize the intended target to other relatable targets, this assay endpoint is annotated to the dna binding intended target family, where the subfamily is zinc finger.
Human liver HepG2 cells are transiently transfected with multiple reporter transcription units (MRTUs) in 6-well plates using FuGene 6 reagent (Roche; 3 ml FuGene/1 mg DNA). The MRTU constructs are regulated by a cis-regulating element (promoter). […] A major difference between the CIS and TRANS system is that in CIS activities of endogenous TFs are measured, whereas the TRANS assay evaluates changes in activities of exogenous, chimeric NR-Gal4 proteins. […] At the end of 24 hour incubation, total RNA was isolated using TriZol reagent (Invitrogen). The isolated RNA is then reverse-transcribed using oligo(dT) primer and Mo-MLV reverse transcriptase (Invitrogen) with DNAse I (Ambion) treatment for 30 min. The one-tenth of the produced cDNA was amplified by PCR using Taq DNA polymerase (Invitrogen) and two reporter sequence-specific primers. The PCR products were fluorescently labeled by primer extension with 6-arboxyfluorescein (6-FAM) 5'-labeled reporter sequence-specific primer (2 min at 95 C, 20 s at 68 C and 10 min at 72 C) and these products were digested with 5U of HpaI (New England Biolabs) for 2h at 37 C. The fragments were purified using Qiaquick PCR columns (Qiagen), analyzed on an ABI 3130xL genetic analyzer (Applied Biosystems) with peak positions identified by using a set of X-rhodamine (ROX)-labeled MapMarker1000 molecular weight standards (BioVentures). The raw capillary electrophoresis data was processed using Attagraph software (Attagene).
With `CCc1cc(C(N)=S)ccn1`, the outcome was inactive.

`Nc1nnc(-c2ccc([N+](=O)[O-])o2)o1`: the compound was classed as inactive.

For the compound `O=[N+]([O-])c1ccccc1C(F)(F)F`, the result was inactive.

With `O=C(O)/C=C\C(=O)O`, the result was inactive.

Regarding `CNC[C@H](O)[C@@H](O)[C@H](O)[C@H](O)CO`, the compound was classed as inactive.

Turning to `C=C(C)C(=O)OCCCCCC`, the call was inactive.

`CCCCCCC1CCC(=O)O1` (stereo not given): the compound was called inactive.

With `Oc1cccc2ccccc12`, the result was inactive.

Turning to `O=C(CC(C(=O)OC1CCCCC1)S(=O)(=O)O)OC1CCCCC1` (stereo not given), the result was inactive.

With `CC(C)CC(=O)CC(C)C`, the call was inactive.

For `CCCCn1cc[n+](C)c1`, the compound was classed as inactive.

Consider `CCOC(=O)c1ccccc1`, for which the outcome was inactive.

As for `O=C1CCCCCCCCCCCCCC1`, the outcome was inactive.

On to `CCC(C)(CCC(C)C)C(=O)O` (stereo not given), for which the result was inactive.

With `COC(OC)C(C)c1ccccc1` (stereo not given), the compound was called inactive.

Take `Cc1ccccc1S(=O)(=O)O`: the result was inactive.

`CCCCCCCCCC/C=C/C1CC(=O)OC1=O` (stereo not given): the compound was called inactive.

As to `CCCC(=O)OC`, the call was inactive.

Regarding `CCC(C)C1N=C(C)C(C)S1` (stereo not given), the outcome was inactive.

Turning to `O=S(=O)(O)c1cccc2ccccc12`, the result was inactive.

With `N#CCN(CC#N)CCN(CC#N)CC#N`, the compound was called inactive.

For `NC(=O)c1ccc([N+](=O)[O-])cc1Cl`, the compound was classed as inactive.

For the compound `COc1ccccc1OCC(O)CO` (stereo not given), the compound was called inactive.

As to `COc1ccc2ccccc2c1`, the result was inactive.

On to `COCCCN`, for which the outcome was inactive.

For `CN(C)N=Nc1ccccc1`, the result was inactive.

For the compound `CCO[Si](OCC)(OCC)c1ccccc1`, the outcome was inactive.

In the case of `C[C@H]1C[C@H]2[C@@H]3CCC4=CC(=O)C=C[C@]4(C)[C@@]3(F)[C@@H](O)C[C@]2(C)[C@@]1(O)C(=O)CO`, the half-maximal activity concentration (AC50) was 100 µM (active).

As to `O=[N+]([O-])c1ccc2nc[nH]c2c1`, the compound was called inactive.

Take `Clc1ccc(Sc2cc(Cl)c(Cl)cc2Cl)cc1`: the result was inactive.

Regarding `CCCCCCC1CCCC(=O)O1` (stereo not given), the compound was classed as inactive.

As for `CC(=O)OC(C)(C)Cc1ccccc1`, the outcome was inactive.

With `Nc1ccc(S(=O)(=O)Nc2cnc3ccccc3n2)cc1`, the outcome was inactive.

Turning to `CCOc1ccc2c(c1)C(C)CC(C)(C)N2` (stereo not given), the result was inactive.

Take `CC(=O)CCc1ccccc1`: the result was inactive.

`CCCc1c(OCCCCc2nn[nH]n2)ccc(C(C)=O)c1O`: the call was inactive.

With `CCCCCCCCCCC1CO1` (stereo not given), the call was inactive.

As to `COC(=O)[C@]1(C)CCC[C@@]2(C)[C@H]1CC=C1C=C(C(C)C)CC[C@@H]12`, the compound was called inactive.

Consider `F[B-](F)(F)F`, for which the outcome was inactive.

As for `CC1(C)S[C@@H]2[C@H](NC(=O)[C@H](N)c3ccccc3)C(=O)N2[C@H]1C(=O)O`, the call was inactive.
